The source of these data is PubChem BioAssay (NCI).

What all share (test): NCI-60 one-dose screen, 48 h (100 = growth as untreated, 0 = no growth, -100 = all killed)
What all share (details): 10 µM unless noted

The subject of assay [1] is RPMI-8226 leukemia.
The test system of assay [2] is OVCAR-8 ovarian.
Assay [3] deals with OVCAR-5 ovarian.
Assay [4] concerns OVCAR-4 ovarian.
Assay [5] concerns SK-OV-3 ovarian.
The subject of assay [6] is IGROV1 ovarian.
Assay [7] has as its system OVCAR-3 ovarian.
Assay [8] concerns HS 578T breast.
Assay [9] has as its system NCI/ADR-RES ovarian.
Assay [10] deals with T-47D breast.
In assay [11] the test system is MDA-MB-435 melanoma.
In assay [12] the test system is SW-620 colon.
In assay [13] the test system is MCF7 breast.
The subject of assay [14] is HCT-116 colon.
For assay [15], the system named is HCC-2998 colon.
Assay [16] has as its system KM12 colon.
For assay [17], the system named is MDA-MB-468 breast.
The test system of assay [18] is BT-549 breast.

Compounds without any hit were thinned out: in the full panel of roughly 83,000, 20% have a hit.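 Results are percent growth after 48 hours of single-concentration exposure. 100 means growth as in untreated cells, lower positive values show inhibition; negative values down to -100 show cell death.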 The source made the active and inactive calls. How the source made its calls: active means growth percent below 10; inactive means the rest.

Regarding `COc1cccc(/C=C/C(=O)c2ccc(OC)c(S(N)(=O)=O)c2)c1`, the growth in [1] is -9.86% (active); in [2], 10.5% (inactive); in assay [3], 24.2% (inactive); in assay [4], 57.7% (inactive); in assay [5], 67.8% (inactive); in [6], 42.1% (inactive). For the same molecule, the growth in assay [7] is 16.3% (inactive); in assay [8], 91.6% (inactive); in [9], 13.3% (inactive); in assay [10], 21% (inactive); in assay [11], 34.1% (inactive); in assay [12] it was 8.39% (active). Further, the growth in assay [13] was 7.97% (active); in assay [14] it was -73.8% (active); in [15], 29.7% (inactive); in assay [16], -41.6% (active); in assay [17], 20% (inactive).
Regarding `CN1CCN(c2ccc3c(c2)nc(NNC(=O)c2ncccn2)c2cccn23)CC1`, the growth in [1] is 28.4% (inactive); in assay [2] it was -4.43% (active); in assay [3], -62.9% (active); in assay [4] it was -41.7% (active); in [5], -13.2% (active); in [6], 11.3% (inactive). For the same molecule, the growth in assay [7] is -22.8% (active); in assay [8], 26.5% (inactive); in assay [9], 4.15% (active); in [10], -22.3% (active); in assay [11] it was -45.7% (active); in assay [12] it was -6.01% (active). Moreover, the growth in [13] was -17.6% (active); in assay [14], 0.844% (active); in [15] it was -87.7% (active); in assay [16], -14.2% (active); in assay [17], -42.8% (active).
Turning to `COc1ccc(C(=O)/C=C/c2cccc(Br)c2)cc1S(N)(=O)=O`, the growth in [1] is -15.9% (active); in assay [2] it was -95.1% (active); in [3], -92% (active); in assay [4], 7.28% (active); in assay [5], 8.53% (active); in [6] it was -33.7% (active). Moreover, the growth in [7] is -47.7% (active); in assay [8], 30.8% (inactive); in assay [9], -21.5% (active); in [10] it was -71.4% (active); in assay [11], -5.65% (active); in assay [12], -19.8% (active). Also, the growth was -77.2% (active) in assay [13]; -99.2% (active) in [14]; -92.8% (active) in assay [15]; -62.8% (active) in assay [16]; -53.9% (active) in [17].
On to `COc1ccc(C(=O)/C=C/c2c(F)cccc2Cl)cc1S(N)(=O)=O`, for which the growth in assay [1] is -10.1% (active); in assay [2], 3.5% (active); in assay [3], 25% (inactive); in [5], 27% (inactive); in assay [6] it was 21.6% (inactive); in assay [7] it was -63.4% (active). The growth in assay [8] was 27% (inactive); in assay [9], 12.2% (inactive); in assay [10], -5.64% (active); in assay [11] it was 6.73% (active); in assay [12], 4.6% (active); in assay [13], -4.58% (active). Also, the growth in [14] was -89.6% (active); in assay [15], -46.2% (active); in [16], -41.1% (active).
With `COc1ccc(NC(=O)Cn2c(/C=C/c3cccc([N+](=O)[O-])c3)nc3ccccc3c2=O)cc1`, the growth in assay [1] was 124% (inactive); in assay [2], 43.3% (inactive); in [3], 118% (inactive); in assay [5], 42% (inactive); in assay [6], 104% (inactive); in [7], 50.7% (inactive). For the same molecule, the growth in assay [8] was 66.8% (inactive); in assay [9] it was 70.8% (inactive); in [10], 69.2% (inactive); in assay [11], 99.8% (inactive); in assay [12], 92.6% (inactive); in [13], 46.8% (inactive). In addition, the growth in assay [14] is 55.4% (inactive); in [15] it was 112% (inactive); in [16] it was 77.5% (inactive); in assay [17], 83.6% (inactive).
`Cc1ccc(-c2nnc3ccc(N/N=C/c4ccccc4)nn23)cc1`: the growth in assay [1] is 80.6% (inactive); in [2], 87.1% (inactive); in assay [3], 107% (inactive); in assay [4], 69.1% (inactive); in assay [5], 100% (inactive); in [6], 98.9% (inactive). In addition, the growth in assay [7] was 30.3% (inactive); in [8], 46.6% (inactive); in assay [9], 84.1% (inactive); in assay [10] it was 98.8% (inactive); in assay [11] it was 76.1% (inactive); in assay [12] it was 90.6% (inactive). Further, the growth in assay [13] is 47.9% (inactive); in assay [14] it was 99.5% (inactive); in assay [15], 111% (inactive); in [16], 57.2% (inactive); in assay [17] it was 91.4% (inactive).
Consider `O=C1Nc2ccc([N+](=O)[O-])cc2C1=Nc1ccccc1`, for which the growth in assay [1] is 121% (inactive); in [2], 106% (inactive); in assay [3] it was 103% (inactive); in assay [4], 113% (inactive); in assay [5], 113% (inactive); in assay [6] it was 98.6% (inactive). In addition, the growth in assay [7] was 95.3% (inactive); in [8], 97.9% (inactive); in assay [9], 103% (inactive); in assay [10], 84.1% (inactive); in assay [11] it was 111% (inactive); in assay [12], 102% (inactive). Further, the growth was 85.4% (inactive) in assay [13]; 106% (inactive) in assay [14]; 112% (inactive) in [15]; 105% (inactive) in [16]; 109% (inactive) in assay [17].
Regarding `COCOc1cc2oc(C(=O)N[C@@H](Cc3ccccc3)C(O)C(=O)NCc3ccccc3)c(C)c(=O)c2cc1OCOC` (stereo not given in full), the growth in assay [1] was 99.3% (inactive); in assay [2] it was 22.2% (inactive); in assay [3], 91.8% (inactive); in assay [4], 43.9% (inactive); in assay [5], 33.4% (inactive); in assay [6], 101% (inactive). The growth is 99% (inactive) in assay [7]; 71.4% (inactive) in [8]; 98% (inactive) in [10]; 95.9% (inactive) in [18]; 38.9% (inactive) in assay [11]; 103% (inactive) in [12]. For the same molecule, the growth in assay [13] was 67.5% (inactive); in assay [14] it was -15.3% (active); in assay [15], 114% (inactive); in [16], 64.8% (inactive); in [17] it was 79.9% (inactive).
With `COc1ccc(C(=O)/C=C/c2cccc(Cl)c2)cc1S(N)(=O)=O`, the growth in assay [1] was -5.22% (active); in assay [2], -70.3% (active); in [3] it was -17.8% (active); in [4], 46.4% (inactive); in [5] it was 49.8% (inactive); in [6] it was 6.51% (active). Also, the growth in [7] is -58.8% (active); in [8], 95.4% (inactive); in assay [9], 14.3% (inactive); in assay [10] it was -53.8% (active); in assay [11], 14% (inactive); in assay [12] it was -19.9% (active). Also, the growth in assay [13] was -67% (active); in assay [14], -64.2% (active); in [15], 1.16% (active); in assay [16] it was -57.9% (active); in assay [17], -53.8% (active).
